Only a selection was taken, and hits are over-represented in it overall.
IL-1B inflam inh = inhibitors of inflammasome signaling (IL-1 beta secretion). THP-1 LPS/ATP IL-1B secretion, AlphaLISA, 16 h; hits give low values. activity change, % at 57.5 µM. actives 4.7% (n = 360,000). AID 743279; in the data active = activity change below about -50%; inconclusive = mostly about -30% to -49%
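THP-1 cells pretreated 1 hr with compounds (up to 57.5 uM final), then stimulated with LPS (250 ng/mL final) plus ATP (1.25 mM final); secreted IL-1B measured by AlphaLISA after 16 hr, decreased signal indicating inhibition.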
ALOX12 inh = ALOX12 (human) lipoxygenase inhibition | purified 12hLO, xylenol orange hydroperoxide absorbance | P18054 | actives 1.1% (n = 580,000) | Potency, µM (titrated, usually from 108 µM), inactives show at the highest dose activity change, negative = inhibition, actives largely listed as inhibitors; note: potency is the fitted concentration of half-maximal effect
Target sequence (P18054 whole entry, looked up): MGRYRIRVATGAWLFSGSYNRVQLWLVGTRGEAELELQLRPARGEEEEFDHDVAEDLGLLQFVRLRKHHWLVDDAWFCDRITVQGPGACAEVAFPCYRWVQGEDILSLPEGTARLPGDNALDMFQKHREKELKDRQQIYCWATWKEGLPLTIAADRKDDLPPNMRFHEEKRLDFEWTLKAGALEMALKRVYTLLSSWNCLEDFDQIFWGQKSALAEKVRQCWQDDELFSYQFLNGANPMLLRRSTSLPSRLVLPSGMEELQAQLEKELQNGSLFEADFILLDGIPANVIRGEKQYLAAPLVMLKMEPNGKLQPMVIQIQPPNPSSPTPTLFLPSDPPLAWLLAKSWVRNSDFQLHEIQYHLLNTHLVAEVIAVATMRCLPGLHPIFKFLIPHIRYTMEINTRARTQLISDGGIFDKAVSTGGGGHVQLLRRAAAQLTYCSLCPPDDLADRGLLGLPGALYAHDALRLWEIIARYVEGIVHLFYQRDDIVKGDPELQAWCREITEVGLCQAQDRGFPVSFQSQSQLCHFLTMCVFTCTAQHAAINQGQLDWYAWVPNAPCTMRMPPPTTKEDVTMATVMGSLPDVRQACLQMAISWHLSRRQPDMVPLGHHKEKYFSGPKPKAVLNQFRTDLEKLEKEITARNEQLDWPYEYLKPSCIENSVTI
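Purified human 12hLO at 150 nM in 25 mM Hepes, 0.01% Triton X-100, pH 7.0, preincubated 15 min at room temperature with compound. Reaction started with 40 uM arachidonic acid, 30 min at room temperature. Hydroperoxide measured by Fe-xylenol orange, 573/405 nm absorbance ratio.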
HT1080NT lethal = kills 2HG-producing HT-1080-NT fibrosarcoma cells; HT-1080-NT fibrosarcoma viability, CellTiter-Glo ATP luminescence, 48 h; Potency, µM (highest dose often 46.1 µM), for the others: at the highest dose activity, negative = less viability, actives largely listed as cytotoxic; actives 1.6% (n = 360,000);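 note: NT is the 2HG producing partner of a matched IDH1 knockdown line; potency is the fitted concentration of half-maximal effect; 0% = DMSO-treated cells and -100% = media-only wells without cells; nearly all actives have a fitted effect of over 55% in size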
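750 cells/well, RPMI + 5% FBS; 2 h settle, compound pin-transfer, 48 h at 37 degrees C. CellTiter-Glo 10 min RT, luminescence. Normalized to DMSO and media-only wells.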
TDP1 cell noCPT = qHTS for Inhibitors of human tyrosyl-DNA phosphodiesterase 1 (TDP1): qHTS in cells in absence of CPT; DT40 Tdp1-/- hTDP1 cells, no CPT, ATP luminescence, 48 h; Potency, µM (doses to about 46.2 µM), for the others: at the top dose activity change, negative = growth inhibition, usual class: inhibitors; actives 15% (n = 420,000); AID 686978, 2013; note: potency is the fitted concentration of half-maximal effect; nearly all actives have a fitted effect of over 55% in size
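Stably hTDP1-transfected Tdp1-null chicken DT40 cells were treated with library compounds minus camptothecin and grown for at least 48 hr at 37 °C, after which cellular ATP was quantified by luminescence.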
TDP1 cell CPT = DT40-hTDP1 cell growth loss with CPT; Potency, µM (doses to about 46.2 µM), for the others: at the top dose activity change, negative = growth inhibition, most hits filed as inhibitors; chicken DT40 Tdp1-/-;hTDP1 cells + 20 nM CPT, ATP luminescence, 48 h; actives 12% (n = 420,000); note: potency is the fitted concentration of half-maximal effect; nearly all actives have a fitted effect of over 55% in size
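Chicken DT40 Tdp1-/- cells stably complemented with human TDP1 were seeded at 400 cells/well in medium containing 20 nM camptothecin, exposed to pin-transferred compounds, and grown at 37 °C for at least 48 hr. Viability was read as ATP luminescence.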
HT1080 IDH1KD tx = toxicity to HT-1080 IDH1 knockdown cells (counter line); HT-1080 IDH1 knockdown viability, ATP luminescence, 48 h; Potency, µM (highest dose often 46.1 µM), for the others: top-dose activity, negative = toxicity, actives largely listed as cytotoxic; actives 2% (n = 360,000); AID 686971;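 note: potency is the fitted concentration of half-maximal effect; 0% = DMSO wells and -100% = cell-free medium wells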
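HT-1080-IDH1KD cells (IDH1 knocked down), 750/well in RPMI with 5% FBS, treated with compound 48 h at 37 degrees C. Viability by CellTiter-Glo luminescence, normalised to DMSO and no-cell wells; concentration-response curves classed.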
* hit, by the source's call; ? = inconclusive; . = not tested or not shown; [ ] = another dose, or the depositor's remark. Unless noted, calls come from the whole dose curve; as a rule, active = well fitted curve in the direction sought with a large enough effect; inconclusive = small, poorly fitted or top-dose-only effect, or another doubt; inactive = no such curve, though single readings can be large; an effect the other way counts as inactive or inconclusive. Unless noted, % is set by controls: 0 for no effect and ±100 for the full control effect.

SMILES	IL-1B inflam inh	ALOX12 inh	HT1080NT lethal	TDP1 cell noCPT	TDP1 cell CPT	HT1080 IDH1KD tx
COc1cccc(NC(=O)CC(=O)Nc2ccc3nc4n(c(=O)c3c2)CCCCC4)c1	.	-16.9%	.	-8.1%	3.2%	.
N#CN(Cc1ccccc1)Cc1ccccc1	-63.9*	2.9%	3.6%	-12.3%	-21.8%	-3.6%
CCOc1ccc(Oc2ccccc2NC(=O)CCc2nc3ccccc3c(=O)[nH]2)cc1	82.3	-4.1%	-4.2%	20.6µM*	23.1µM*	-18.5%
CNc1oc(-c2ccc(Cl)cc2)nc1S(=O)(=O)c1ccc2c(c1)OCCO2	.	6.7%	.	.	.	.
COc1cc(COC(=O)c2ccc(S(=O)(=O)N3CCOCC3)cc2)ccc1OC(F)F	.	-0.7%	.	.	.	.
Cc1cc2c(c(=O)n(-c3ccccc3)c(=O)n2CC(=O)Nc2ccccc2F)n1C	.	44.7µM*	.	.	.	.
O=C1Nc2cc(Cl)ccc2C(=O)N2CCN(C(=O)c3ccccc3)C[C@H]12	.	10.0%[176 µM]	.	.	.	.
Cc1cccc2c1-c1sc(C(=O)Nc3cccc([N+](=O)[O-])c3C)cc1CO2	-52.3*	-26.0%	-9.6%	23.1µM*	?	-2.2%
COc1cc(CN(C(=O)c2ccc3c(c2)NC(=O)CO3)C2CC2)ccc1OC(F)F	.	-29.8%	.	.	.	.
c1ccc(-c2cn(-c3ccccc3)c3ncnc(N4CCCCC4)c23)cc1	-57.3*	3.3%	?	18.4µM*	9.2µM*	?
O=C(COC(=O)c1ccc(O)cc1)Nc1cccc(S(=O)(=O)NC2=NCCCCC2)c1	-13.3	4.6%	0.5%	-9.6%	0.5%	0.4%
Cc1ccccc1OCC(=O)Nc1cccc2cccnc12	.	11.1%	.	.	.	.
COCCn1c(=O)[nH]c(=O)c2c3c(cnc21)C(=O)CC(c1ccccc1)C3 (stereo not drawn)	.	16.2%	.	.	.	.
COC(=O)N(C)CC(=O)NCc1ccccc1	.	-55.2%	.	.	.	.
CCCNC(=O)N[C@@H]1C[C@H](Cn2cc(-c3cccnc3)nn2)[C@@H](O)[C@H]1O	.	14.1µM*	.	.	.	.
COc1cc(Cl)cc(/C=C/c2ccc3cccc(O)c3n2)c1OC	34.5	26.7%	5.4%	23.1µM*	?	0.0%
O=C(Nc1cccc2cnccc12)c1cccc(S(=O)(=O)N2CCCCCC2)c1	.	-5.1%	.	.	.	.
CCN1C(=O)[C@@H]2Cc3c([nH]c4ccccc34)C(c3cc(OC)c(OC)c(OC)c3)N2C1=S (stereo partly drawn)	-17.8	4.1%	?	?	?	?
COc1cc(CNC(=O)c2cccc(COc3ccc(Cl)cc3)c2)cc(OC)c1	-11.8	-12.7%	-5.7%	16.4µM*	?	-12.7%
C/C(CC(=O)Nc1ccc([N+](=O)[O-])cc1)=N\NC(=O)c1ccccc1O	16.9	0.0%	-27.0%	-10.9%	2.7%	-25.1%
CC(C)=CCN1CCC(n2nccc2NC(=O)c2ccccc2Cl)CC1	?	2.4%	-1.3%	20.6µM*	-25.7%	-6.0%
CCc1ccc(CNC(=O)Nc2ccc(N3CCOCC3)nc2)s1	.	-16.2%	.	.	.	.
Cc1ccnc2nc(C(=O)OCC(=O)NC3CCCC(C)C3C)nn12 (stereo not drawn)	-8.1	-7.2%	-23.7%	1.46µM*	-19.9%	?
COc1cc(N(C)C)ccc1/C=C/c1ccnc2ccccc12	.	.	.	25.1µM*	10µM*	.
CC(C)C(=O)N1CCN(c2ccccc2NC(=S)NC(=O)c2ccco2)CC1	-2.3	0.0%	-0.3%	?	16.4µM*	-6.8%
SMILES	IL-1B inflam inh	ALOX12 inh	HT1080NT lethal	TDP1 cell noCPT	TDP1 cell CPT	HT1080 IDH1KD tx
Cc1ccc(C(=O)Nc2ccc(Nc3ccccc3)cc2)cc1C	-68.9*	0.3%	-29.7%	20.6µM*	20.6µM*	?
Cc1cc(C)n(/N=C/c2ccc(O)cc2)c(=O)c1C#N	-2.8	-32.5%	16.0%	-17.5%	-22.0%	17.6%
CNC(=O)c1ccc(NC(=O)CSCc2csc(-c3ccccc3)n2)cc1	.	-3.3%	.	.	.	.
FC(F)(F)c1ccc2c(c1)nc(-c1ccc(Cl)cc1)c1nccn12	.	-9.7%	.	.	.	.
O=C(NCc1ccccc1)c1cc(NCc2cccnc2)ccn1	.	38.6%	.	.	.	.
COc1ccc(Nc2nc(-c3c[nH]c4ccccc34)cs2)cc1	-78.2*	?	4.0%	-22.5%	-12.0%	14.0%
COc1cc(/C=N/NC(N)=S)ccc1OC(=O)c1ccc(C)cc1	44.1	?	-7.3%	-17.7%	-20.1%	?
Cc1onc(-c2c(Cl)cccc2Cl)c1C(=O)NC1CCCCC1	-4.5	-15.6%	-0.2%	9.2µM*	?	-19.1%
Cc1ncc(C(=O)N(C)CC2CCCN(CCc3ccc(Cl)cc3)C2)c(=O)[nH]1 (stereo not drawn)	.	12.2%	.	.	.	.
Cc1ccccc1-c1cccc([C@@H]2C[C@H]3CN(Cc4cccnc4)C(=O)[C@]34CCCN24)c1	0.0	-15.1%	-6.5%	18.4µM*	23.1µM*	-24.2%
O=C(/C=C/Nc1ccc(OCc2ccccc2)cc1)c1ccc(Br)cc1	.	-17.3%	.	.	.	.
Cc1onc(-c2c(F)cccc2Cl)c1C(=O)NC1CCCCCC1	1.2	?	18.0%	29.1µM*	?	-11.3%
Cc1ccc(S(=O)(=O)N2CCN(c3ncccn3)CC2)cc1C	11.7	3.8%	-20.8%	?	5.8µM*	-1.3%
CC1=C(C)/C(=N\OC(=O)/C=C/c2ccccc2)C=CC1=O	37.2	0.0%	-2.4%	13µM*	13µM*	-2.9%
O=C(Nc1ccnn1Cc1ccccc1Cl)c1n[nH]c(=O)c2ccccc12	.	18.6%	.	.	.	.
CS(=O)(=O)Cc1cc(Sc2ccccc2)nc(-c2ccncc2)n1	44.7	?	12.3%	-21.2%	-7.1%	-2.1%
CN(C(=O)c1ccoc1)c1ccc2ccccc2c1	12.4	-12.2%	-3.3%	?	13µM*	-25.4%
CC1CCCC(NC(=O)c2ccc3c(=O)n(CC4CCCO4)c(=O)[nH]c3c2)C1C (stereo not drawn)	-24.5	0.0%	-4.9%	18.4µM*	?	-1.9%
COc1cccc(-c2cc(C(F)(F)F)n3nc(N)nc3n2)c1	-3.2	0.0%	0.5%	?	-21.5%	2.0%
Cc1ccc(Nc2nc(-c3cccnc3)nc3ccccc23)cc1	-67.4*	?	?	8.2µM*	18.4µM*	?

Bioassay records from PubChem.
